{
  "source": "paper PMC7862700",
  "about": "“An all-to-all approach to the identification of sequence-specific readers for epigenetic DNA modifications on cytosine”",
  "assay_in_all_cases": "DAPPL (digital affinity profiling via proximity ligation, sequencing); 10 mM Tris-HCl pH 7.5, 50 mM NaCl, 1 mM DTT, 4% glycerol, room temperature, 30 min; GST-TFs on glutathione beads, 16-mer random dsDNA library, 0.1% formaldehyde crosslink after washing; high values mean tight binding",
  "conditions_in_all_cases": "protein: recombinant; tags: N-terminal GST; dsDNA, one strand shown",
  "key": {"[1]": {"molecular_target": "ETV1 (Homo sapiens, UniProt P50549 1-477)", "sequence (P50549 whole entry, the tested form may be a part)": "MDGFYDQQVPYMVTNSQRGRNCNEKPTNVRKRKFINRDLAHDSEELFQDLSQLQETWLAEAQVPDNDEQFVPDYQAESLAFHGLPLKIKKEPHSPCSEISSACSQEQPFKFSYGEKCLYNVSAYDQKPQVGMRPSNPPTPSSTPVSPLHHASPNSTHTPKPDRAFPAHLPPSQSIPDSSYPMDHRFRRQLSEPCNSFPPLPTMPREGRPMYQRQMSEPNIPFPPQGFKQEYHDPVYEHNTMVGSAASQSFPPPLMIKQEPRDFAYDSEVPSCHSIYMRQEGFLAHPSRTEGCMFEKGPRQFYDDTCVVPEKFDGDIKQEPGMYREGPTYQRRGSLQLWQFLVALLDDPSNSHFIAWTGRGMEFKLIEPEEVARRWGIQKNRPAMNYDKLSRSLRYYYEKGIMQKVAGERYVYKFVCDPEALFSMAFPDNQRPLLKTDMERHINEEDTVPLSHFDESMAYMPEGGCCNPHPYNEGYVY", "method_in_brief": "(§1)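 In yeast, human transcription factors were expressed with a GST fusion, then pulled down on glutathione beads and given DNA barcodes. Pooled with a tag-only sample, they were exposed to 200 nmole of a 16-mer random double-stranded DNA library (Tris/NaCl/DTT/glycerol buffer, room temperature, 30 min), washed, crosslinked with 0.1% formaldehyde, proximity-ligated using BsaI/T4 ligase for 1 h at 37 °C, PCR-amplified and read on an Illumina NextSeq500. Each hexamer's frequency of reads for a factor, divided by the matching frequency for the tag-only sample, gives the binding signal.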"}, "[2]": {"molecular_target": "T1, ERF (Homo sapiens, UniProt P50548 1-548)", "T1 sequence": "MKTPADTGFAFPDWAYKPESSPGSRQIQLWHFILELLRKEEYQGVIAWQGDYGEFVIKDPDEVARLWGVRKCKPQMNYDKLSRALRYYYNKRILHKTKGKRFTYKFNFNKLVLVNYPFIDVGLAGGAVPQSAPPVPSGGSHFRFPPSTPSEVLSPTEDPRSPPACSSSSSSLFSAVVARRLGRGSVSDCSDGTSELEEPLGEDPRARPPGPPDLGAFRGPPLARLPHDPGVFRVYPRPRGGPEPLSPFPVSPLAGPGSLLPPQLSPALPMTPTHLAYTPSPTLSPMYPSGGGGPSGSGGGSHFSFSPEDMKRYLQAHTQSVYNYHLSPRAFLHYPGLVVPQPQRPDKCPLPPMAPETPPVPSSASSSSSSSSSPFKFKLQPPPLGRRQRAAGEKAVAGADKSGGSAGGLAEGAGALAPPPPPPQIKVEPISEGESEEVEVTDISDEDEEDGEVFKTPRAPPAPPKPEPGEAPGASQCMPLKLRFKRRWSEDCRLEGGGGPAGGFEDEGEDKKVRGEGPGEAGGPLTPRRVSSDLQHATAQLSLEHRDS", "method_in_brief": "as §1"}, "[3]": {"molecular_target": "T2, ETV3L (Homo sapiens, UniProt Q6ZN32 1-361)", "T2 sequence": "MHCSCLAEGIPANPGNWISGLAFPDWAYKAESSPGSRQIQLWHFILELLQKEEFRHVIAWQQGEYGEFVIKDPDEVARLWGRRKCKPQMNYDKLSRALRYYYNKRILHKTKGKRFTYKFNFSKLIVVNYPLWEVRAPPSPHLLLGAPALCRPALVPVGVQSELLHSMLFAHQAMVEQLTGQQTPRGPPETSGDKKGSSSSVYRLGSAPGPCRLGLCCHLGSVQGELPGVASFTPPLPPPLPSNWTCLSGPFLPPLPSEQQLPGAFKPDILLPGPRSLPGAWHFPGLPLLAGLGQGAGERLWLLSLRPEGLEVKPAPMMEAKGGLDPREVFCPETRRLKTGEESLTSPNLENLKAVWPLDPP", "method_in_brief": "as §1"}, "[4]": {"molecular_target": "T3, ETS2 (Homo sapiens, UniProt P15036 1-469)", "T3 sequence": "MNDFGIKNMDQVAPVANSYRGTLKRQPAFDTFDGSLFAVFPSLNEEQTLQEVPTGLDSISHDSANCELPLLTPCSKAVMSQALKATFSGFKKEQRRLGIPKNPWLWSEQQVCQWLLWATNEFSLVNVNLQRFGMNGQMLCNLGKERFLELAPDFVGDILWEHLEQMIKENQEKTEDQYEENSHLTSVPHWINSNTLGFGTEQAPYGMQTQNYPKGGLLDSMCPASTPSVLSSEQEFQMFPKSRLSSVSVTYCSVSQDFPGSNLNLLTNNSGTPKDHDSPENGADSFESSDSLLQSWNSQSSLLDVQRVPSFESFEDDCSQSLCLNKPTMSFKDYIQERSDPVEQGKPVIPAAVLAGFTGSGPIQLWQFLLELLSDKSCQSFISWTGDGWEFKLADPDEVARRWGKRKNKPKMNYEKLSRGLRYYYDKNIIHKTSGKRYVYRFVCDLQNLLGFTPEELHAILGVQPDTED", "method_in_brief": "as §1"}, "[5]": {"molecular_target": "T4, SPDEF (Homo sapiens, UniProt O95238 1-335)", "T4 sequence": "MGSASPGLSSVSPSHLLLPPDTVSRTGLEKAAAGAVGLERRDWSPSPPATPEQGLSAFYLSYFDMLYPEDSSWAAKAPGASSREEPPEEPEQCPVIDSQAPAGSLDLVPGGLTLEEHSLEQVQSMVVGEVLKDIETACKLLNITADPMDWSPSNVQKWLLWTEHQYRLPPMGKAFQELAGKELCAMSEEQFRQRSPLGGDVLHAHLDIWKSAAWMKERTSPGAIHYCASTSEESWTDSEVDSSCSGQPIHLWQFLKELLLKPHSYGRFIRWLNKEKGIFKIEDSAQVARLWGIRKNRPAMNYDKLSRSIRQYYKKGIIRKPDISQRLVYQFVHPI", "method_in_brief": "as §1"}, "[6]": {"molecular_target": "T5, ETV7 (Homo sapiens, UniProt Q9Y603 1-341)", "T5 sequence": "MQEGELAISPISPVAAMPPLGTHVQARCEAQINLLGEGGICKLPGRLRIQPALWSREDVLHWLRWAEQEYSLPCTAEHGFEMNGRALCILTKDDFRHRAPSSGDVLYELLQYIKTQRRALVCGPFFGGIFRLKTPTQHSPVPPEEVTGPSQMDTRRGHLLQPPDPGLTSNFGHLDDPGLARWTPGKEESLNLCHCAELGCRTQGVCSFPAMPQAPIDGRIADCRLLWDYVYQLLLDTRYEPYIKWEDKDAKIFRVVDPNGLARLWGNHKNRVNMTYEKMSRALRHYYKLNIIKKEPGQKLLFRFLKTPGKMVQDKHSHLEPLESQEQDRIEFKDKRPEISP", "method_in_brief": "as §1"}, "[7]": {"molecular_target": "T6, ELF5 (Homo sapiens, UniProt Q9UKW6-2 1-255)", "T6 sequence": "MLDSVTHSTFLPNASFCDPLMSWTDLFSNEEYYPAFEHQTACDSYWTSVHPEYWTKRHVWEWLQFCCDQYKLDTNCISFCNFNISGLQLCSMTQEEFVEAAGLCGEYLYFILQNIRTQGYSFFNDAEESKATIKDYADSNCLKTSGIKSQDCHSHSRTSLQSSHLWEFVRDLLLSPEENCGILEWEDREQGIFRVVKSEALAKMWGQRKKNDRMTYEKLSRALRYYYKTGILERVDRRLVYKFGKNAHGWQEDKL", "method_in_brief": "as §1"}, "[8]": {"molecular_target": "T7, ETV3 (Homo sapiens, UniProt P41162-2 1-143)", "T7 sequence": "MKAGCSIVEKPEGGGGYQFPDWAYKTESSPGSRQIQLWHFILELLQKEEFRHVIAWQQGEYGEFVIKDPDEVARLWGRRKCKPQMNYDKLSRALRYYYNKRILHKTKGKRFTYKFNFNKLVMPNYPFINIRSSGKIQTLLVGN", "method_in_brief": "as §1"}, "[9]": {"molecular_target": "ETV6 (Homo sapiens, UniProt P41212 1-452)", "sequence (P41212 whole entry)": "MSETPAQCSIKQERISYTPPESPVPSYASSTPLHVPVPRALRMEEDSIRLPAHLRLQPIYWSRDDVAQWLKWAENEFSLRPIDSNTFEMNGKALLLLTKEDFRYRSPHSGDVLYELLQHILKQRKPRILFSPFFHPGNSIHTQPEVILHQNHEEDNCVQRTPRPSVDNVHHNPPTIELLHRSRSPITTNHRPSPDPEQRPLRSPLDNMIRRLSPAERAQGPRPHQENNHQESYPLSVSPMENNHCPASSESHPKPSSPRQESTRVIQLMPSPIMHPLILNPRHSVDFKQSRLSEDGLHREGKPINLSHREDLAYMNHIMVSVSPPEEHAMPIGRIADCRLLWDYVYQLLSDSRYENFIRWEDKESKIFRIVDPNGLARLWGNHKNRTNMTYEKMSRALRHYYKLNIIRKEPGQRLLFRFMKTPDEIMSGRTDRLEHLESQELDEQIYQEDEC", "method_in_brief": "as §1"}},
  "data": [
    {"sequence": "CTTGAA", "values": [
      {"measurement": "binding signal", "setting": "[1]", "value": "1.09 fold enrichment (6-mer frequency, TF over GST control)"},
      {"measurement": "binding signal", "setting": "[2]", "value": "1.2 fold enrichment (6-mer frequency, TF over GST control)"},
      {"measurement": "binding signal", "setting": "[3]", "value": "1.11 fold enrichment (6-mer frequency, TF over GST control)"},
      {"measurement": "binding signal", "setting": "[4]", "value": "1.16 fold enrichment (6-mer frequency, TF over GST control)"},
      {"measurement": "binding signal", "setting": "[5]", "value": "1.13 fold enrichment (6-mer frequency, TF over GST control)"},
      {"measurement": "binding signal", "setting": "[6]", "value": "1.08 fold enrichment (6-mer frequency, TF over GST control)"},
      {"measurement": "binding signal", "setting": "[7]", "value": "1.15 fold enrichment (6-mer frequency, TF over GST control)"},
      {"measurement": "binding signal", "setting": "[8]", "value": "1.16 fold enrichment (6-mer frequency, TF over GST control)"},
      {"measurement": "binding signal", "setting": "[9]", "value": "1.07 fold enrichment (6-mer frequency, TF over GST control)"}
    ]}
  ]
}
